From PubChem BioAssay
Sampled rows, rich in hits. Any-hit rate of the full collection: about 4.9%.
SKKanGAS inh – S. pyogenes SKKanGAS growth inhibitors in kanamycin, primary screen, streptokinase expression inhibitor project, SKKanGAS strain, BacTiter-Glo luminescence | actives 1.3% (n = 300,000) | 6 h | inhibition, % at 7.5 µM;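 active means mean replicate score, as percent of positive control median, at least 50; inconclusive means mean below 50 but one replicate at or above 50; inactive means mean and every replicate below 50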;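 further: strain carries kanamycin resistance gene driven by streptokinase promoter and grows in 40 µg/ml kanamycin; loss of luminescence reflects streptokinase promoter inhibition or plain growth inhibition; 0% = median of DMSO wells and 100% = positive control at its reference dose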
NALP1 yeast inh – NALP1 inflammasome inhibitors in reconstituted yeast, colorimetric, S. cerevisiae, triplicate retest. S. cerevisiae NALP1/ASC/caspase-1 growth, X-gal OD620, 72 h. AID 2071, 2009. inhibition, % at 10 µM. actives 0.61% (n = 280,000); in the data active means inhibition mostly above about 24%, no sharp cut-off; inactive means mostly below about 32%
tim10-1 inh – growth inhibitors of tim10-1 mutant yeast, primary screen, luminescence, uHTS | S. cerevisiae tim10-1 ts strain growth, BacTiter-Glo, 24 h | inhibition, % at 20 µM | AID 463190, 2010 | actives 2.2% (n = 330,000);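 active means inhibition of at least 40%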;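 further: mutant grown at 25 °C; 0% = DMSO wells with yeast and 100% = wells holding no yeast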
tim23-1 inh – growth inhibitors of tim23-1 mutant yeast, primary screen, luminescence, uHTS | S. cerevisiae tim23-1 growth, BacTiter-Glo luminescence, 24 h | inhibition, % at 20 µM | AID 463212, 2010 | actives 1.3% (n = 330,000);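 active means growth inhibition of the mutant yeast at or above 50%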;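 further: temperature-sensitive mutant grown at 25 °C; plate controls were DMSO-treated mutant yeast for no effect and medium wells lacking yeast for full effect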
NLRP3 yeast inh – NALP3 inflammasome inhibitors in reconstituted yeast, primary screen, luminescence, uHTS; actives 0.39% (n = 330,000); Yeast reconstituted NLRP3/ASC/caspase-1, beta-gal luminescence, 24 h; AID 2825, 2010; inhibition, % at 10 µM;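 active means inhibition of 50% or more; inactive means inhibition below 50%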;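 further: plate controls were induced DMSO wells for no effect and uninduced yeast grown without galactose for full effect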
TIM10 inh – growth inhibitors of isogenic TIM10 control yeast, primary screen, counter-screen for tim10-1 yeast inhibitor project, luminescence, uHTS; inhibition, % at 10 µM; S. cerevisiae TIM10 strain growth, BacTiter-Glo luminescence, 24 h; actives 1.4% (n = 330,000);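 active means inhibition of 40% or more at the single tested concentration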;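 further: wild-type TIM10 isogenic control strain grown at permissive 25 °C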
tim10-1 conf – growth inhibitors of tim10-1 mutant yeast, confirmation, single concentration, luminescence, S. cerevisiae; actives 56% (n = 7,400); shares compounds with tim10-1 inh; AID 463213, 2010; S. cerevisiae tim10-1 ts strain growth, BacTiter-Glo, 24 h; inhibition, % at 20 µM;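 active means inhibition of yeast growth at or above a set limit in either of two repeat tests at 20 µM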;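 further: tim10-1 mutant grown at permissive 25 °C to find synthetic lethal compounds; 0% = DMSO yeast wells and 100% = medium wells without yeast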
TIM10 conf – growth inhibitors of wild-type TIM10 yeast, confirmation, counter-screen for tim10-1 synthetic lethality project, single concentration, luminescence, S. cerevisiae | inhibition, % at 10 µM | S. cerevisiae tim10 strain growth, BacTiter-Glo luminescence, 24 h | actives 63% (n = 4,600) | AID 463215, 2010 | shares compounds with TIM10 inh;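 active means inhibition of yeast growth at or above a set limit in either of two replicates at 10 µM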;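 further: this counterscreen used the strain with wild-type TIM10; 0% = yeast with DMSO and 100% = medium wells lacking yeast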
* hit, by the source's call; ? = inconclusive; / = no result given.

SMILES	SKKanGAS inh	NALP1 yeast inh	tim10-1 inh	tim23-1 inh	NLRP3 yeast inh	TIM10 inh	tim10-1 conf	TIM10 conf
O=S(=O)(O)c1cccc2c(N=Nc3ccc(O)c4ncccc34)cccc12	9.0	4.6	/	/	/	/	/	/
CC1(C)CC(=O)C(N=Nc2cc(Cl)c(Cl)c(Cl)c2)=C(O)C1	6.7	0.1	24.8	27.4	7.2	20.7	/	/
CCOc1ccc(NC(=O)COC(=O)c2ccc3c(c2)C(=O)N(CCc2ccccc2)C3=O)cc1	0.5	24.3	-10.8	0.1	17.4	1.6	/	/
CC(C)(C)NC(=O)c1ccc2c(c1)C1C3CCC(C3)C1C(c1ccccc1)N2 (stereo not given)	5.0	27.8	44.1*	44.4	7.4	41.5*	33.5*	-9.2
Nc1nonc1C(=O)N/N=C/c1ccc(-c2cccc(C(=O)O)c2)o1	13.2	-1.4	-0.3	-5.7	-0.5	-1.7	/	/
CC1CCN(C(=O)COC(=O)c2cccs2)CC1	/	/	16.3	25.8	-6.7	-1.4	/	/
CC(=O)c1ccc(NC(=O)c2ccc(S(=O)(=O)N3CCCC3)cc2)cc1	0.9	13.8	20.3	29.6	25.6	13.6	/	/
O=C(Nc1ccc(Cl)cc1Cl)c1cccc(N2C(=O)C=CC2=O)c1	5.4	/	59.2*	37.0	5.8	94.9*	96.2*	99.8*
CCN(c1ccccc1)S(=O)(=O)c1ccc(C(=O)N(CCCN(C)C)c2nc3cc4c(cc3s2)OCO4)cc1	2.5	15.3	63.8*	44.0	26.4	52.5*	59.9*	46.1*
COc1cccc(C2=NOC(C(=O)Nc3ccc4c(c3)OCO4)C2)c1OC (stereo not given)	-0.2	-6.6	-1.3	21.8	3.6	2.5	/	/
Cc1cc(Cl)ccc1OCC(=O)Nc1nc(-c2cccs2)cs1	21.3	-2.4	48.8*	21.6	14.4	43.5*	40.7*	-15.6
O=S(=O)(NCCNc1ncc(C(F)(F)F)cc1Cl)C(F)(F)F	1.2	-6.0	54.7*	46.7	-11.1	44.7*	45.6*	13.1
COC(=O)c1sc(NC(=O)c2c(F)cccc2F)c(C#N)c1C	11.3	5.4	45.0*	28.9	-36.4	41.3*	37.7*	26.0
Clc1ccc2c(N/N=C/c3cccnc3)ccnc2c1	-23.5	7.7	51.3*	39.7	25.5	71.4*	56.8*	79.4*
O=C(c1ccoc1)N1CCC2(CC1)Oc1ccc(F)cc1C(=O)C21CC(c2ccc(Cl)cc2)=NO1 (stereo not given)	17.8	0.5	29.2	-6.7	21.9	-13.1	/	/
N#Cc1ccccc1S(=O)(=O)N1CCN(C(=O)C2COc3ccccc3O2)CC1 (stereo not given)	/	/	18.2	20.3	10.2	12.2	/	/
Clc1cccc(-c2cc3nc4c(c(N5CCNCC5)n3n2)CCCC4)c1	/	10.8	/	/	/	/	/	/
CCOC12NC(=O)CC(=O)N1C(c1ccccc1)=CS2 (stereo not given)	/	-21.4	35.9	43.3	10.6	42.5*	/	28.1
CCC(C)(C)NC(=O)Cc1ccc(OC)c(OC)c1	7.3	8.8	-1.1	3.6	9.7	2.9	/	/
CCc1c(C)nc2cc(-c3ccc(OC)c(OC)c3)nn2c1N1CCCC1	-6.6	23.3	41.3*	48.8	29.1	41.6*	-0.8	20.6
Cc1cc(C)n(-c2nc(NCCN(C)C)c3c4c(sc3n2)COC(C)(C)C4)n1	12.3	7.2	-14.5	10.5	10.6	-0.1	/	/
O=C(N/N=C/c1ccc([N+](=O)[O-])o1)c1cc2ccccc2o1	1.1	/	58.8*	39.7	10.7	45.1*	56.1*	79.0*
O=C(NCCc1ccc(F)cc1)c1ccc(NS(=O)(=O)c2ccc3[nH]c(=O)[nH]c3c2)cc1	-3.6	/	-13.9	0.9	6.6	-2.0	/	/
Cc1ccc(C(=O)CSc2nnc3n2CCCCC3)s1	/	/	-2.9	10.2	4.1	2.4	/	/
COc1ccc(CN2CCC(n3nccc3NC(=O)C3CC3)CC2)c(Cl)c1OC	-1.3	6.8	12.6	11.6	2.8	3.5	/	/
SMILES	SKKanGAS inh	NALP1 yeast inh	tim10-1 inh	tim23-1 inh	NLRP3 yeast inh	TIM10 inh	tim10-1 conf	TIM10 conf
N/C(Cc1ccc([N+](=O)[O-])cc1)=N\OC(=O)C(c1ccccc1)c1ccccc1	-12.6	-3.9	71.9*	43.6	14.6	50.4*	72.8*	62.8*
O=S(=O)(CCN(CCS(=O)(=O)C(F)(F)F)CC1CCCO1)C(F)(F)F (stereo not given)	4.0	-25.6	49.6*	35.3	18.4	45.3*	41.1*	25.8
N/C(=N\OC(=O)c1cccnc1)c1ccc(Cl)cc1Cl	-18.7	14.0	43.8*	40.7	27.5	40.6*	41.0*	21.1
O=C(Nc1ccc(Cl)cc1)N(Cc1cccs1)Cc1cccs1	29.0	9.5	47.2*	46.8	10.1	57.2*	41.0*	-16.8
COc1ccc2c(c1)CC/C(=C\c1ccc(OC)c(Cn3cccn3)c1)C2=O	7.5	10.6	23.5	31.8	7.8	5.6	/	/
Cc1cc(Br)c2c(c1)/C(=C/C(=O)c1cccs1)C(=O)N2	-1.6	5.0	47.4*	42.1	1.4	49.9*	33.9*	68.1*
COc1ccc(NC(=O)N(C)C[C@H]2Oc3ccc(NC(=O)C4CC4)cc3CC(=O)N([C@@H](C)CO)C[C@@H]2C)cc1	/	/	8.6	12.2	4.5	3.0	/	/
CCC(C)n1c(-c2ccco2)nc2nc3ccccc3nc21 (stereo not given)	5.8	-1.5	28.3	35.8	11.2	46.4*	/	12.1
O=C(Nc1nnc(-c2ccc(F)cc2)o1)c1ccc(S(=O)(=O)N2CCOCC2)cc1	14.6	4.7	7.6	3.3	-1.9	-1.7	/	/
CNC[C@H](NC[C@@H](NCCCc1ccccc1)c1ccccc1)[C@H](C)O	-2.1	4.9	-24.4	-18.9	13.8	4.1	/	/
O=C(CCNC(=O)c1ccc(Br)cc1)NCc1cccnc1	-3.1	/	-1.4	0.3	10.0	-4.9	/	/
CC(C)(C)n1[nH]c2c3c(ccc2c1=O)C(=O)c1ccccc1C3=O	25.8	0.7	45.3*	27.6	21.0	65.5*	40.2*	57.1*
CN(C)CC(C(=O)c1ccccc1)c1ccccc1 (stereo not given)	-5.4	18.0	49.6*	49.6	-14.1	50.9*	57.0*	59.8*
